What all share (test): PBM; 200 nM protein, PBS
What all share (conditions): dsDNA, one strand shown

Test [1] deals with NKX2-5 (Homo sapiens, UniProt P52952 125-210, R139K).
For test [2], the target named is T1, NKX2-4 (Homo sapiens, UniProt Q9H2Z4 175-261, P217L).
T1 sequence: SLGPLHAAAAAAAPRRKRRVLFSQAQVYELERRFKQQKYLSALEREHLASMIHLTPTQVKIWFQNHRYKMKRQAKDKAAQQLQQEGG

Test [3] concerns the target T2, NKX2-4 (Homo sapiens, UniProt Q9H2Z4 175-261, T231S).
T2 sequence: T1 sequence with L43P, T57S

Test [4] has as its target T3, NKX2-4 (Homo sapiens, UniProt Q9H2Z4 175-261).
T3 sequence: T1 sequence with L43P

Test [5] addresses T4, NKX2-6 (Homo sapiens, UniProt A6NCS4 118-204, R150C).
T4 sequence: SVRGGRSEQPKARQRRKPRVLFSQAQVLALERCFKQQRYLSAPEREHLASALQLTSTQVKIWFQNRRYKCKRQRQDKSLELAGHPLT

The target of test [6] is T5, NKX2-6 (Homo sapiens, UniProt A6NCS4 118-204).
T5 sequence: T4 sequence with C33R

For test [7], the target named is T6, NKX2-4 (Homo sapiens, UniProt Q9H2Z4 175-261, R246Q).
T6 sequence: T1 sequence with L43P, R72Q

The target of test [8] is T7, NKX2-6 (Homo sapiens, UniProt A6NCS4 118-204, F151L).
T7 sequence: T4 sequence with C33R, F34L

The target of test [9] is NKX2-5 (Homo sapiens, UniProt P52952 125-210).
Sequence of NKX2-5 (Homo sapiens, UniProt P52952 125-210) (P52952 125-210): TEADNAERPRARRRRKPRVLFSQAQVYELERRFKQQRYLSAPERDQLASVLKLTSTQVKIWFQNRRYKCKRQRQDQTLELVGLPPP
In test [10] the target is NKX3-2 (Homo sapiens, UniProt P78367 192-278, P234S).
Sequence of NKX3-2 (Homo sapiens, UniProt P78367 192-278, P234S) (P78367 192-278 P234S): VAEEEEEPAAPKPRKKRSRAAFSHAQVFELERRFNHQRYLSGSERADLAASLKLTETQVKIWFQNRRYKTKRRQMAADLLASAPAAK
The target in test [11] is NKX3-2 (Homo sapiens, UniProt P78367 192-278).
Sequence of NKX3-2 (Homo sapiens, UniProt P78367 192-278) (P78367 192-278): as the sequence (P78367 192-278 P234S) above, with S43P counted along it

This note sets out measurements from publication PMC11006913.

Substitutions are numbered along the chain they refer to.

Sequence of NKX2-5 (Homo sapiens, UniProt P52952 125-210, R139K) (P52952 125-210 R139K): as the sequence (P52952 125-210) above, with R15K counted along it

For TCAAGTGA, the binding signal with NKX2-5 [1] was 12.5 upbm affinity estimate (log intensity, higher = more binding, comparable within an allelic series); with NKX2-4 [2], 12.5 upbm affinity estimate (log intensity, higher = more binding, comparable within an allelic series); with NKX2-4 [3], 13 upbm affinity estimate (log intensity, higher = more binding, comparable within an allelic series); in the test with NKX2-4 [4], 12.4 upbm affinity estimate (log intensity, higher = more binding, comparable within an allelic series); with NKX2-6 [5], 11.7 upbm affinity estimate (log intensity, higher = more binding, comparable within an allelic series); in the test with NKX2-6 [6] it was 13.5 upbm affinity estimate (log intensity, higher = more binding, comparable within an allelic series). Besides, the binding signal with NKX2-4 [7] was 13.1 upbm affinity estimate (log intensity, higher = more binding, comparable within an allelic series); in the test with NKX2-6 [8], 10.5 upbm affinity estimate (log intensity, higher = more binding, comparable within an allelic series); with NKX2-5 [9], 12.4 upbm affinity estimate (log intensity, higher = more binding, comparable within an allelic series).

Regarding CACTTGAG, the binding signal in the test with NKX2-5 [1] was 13.3 upbm affinity estimate (log intensity, higher = more binding, comparable within an allelic series); with NKX2-4 [2] it was 12.9 upbm affinity estimate (log intensity, higher = more binding, comparable within an allelic series); in the test with NKX2-4 [3] it was 13.3 upbm affinity estimate (log intensity, higher = more binding, comparable within an allelic series); in the test with NKX2-4 [4], 12.8 upbm affinity estimate (log intensity, higher = more binding, comparable within an allelic series); in the test with NKX2-6 [5] it was 12.1 upbm affinity estimate (log intensity, higher = more binding, comparable within an allelic series); in the test with NKX2-6 [6], 14 upbm affinity estimate (log intensity, higher = more binding, comparable within an allelic series). Also, the binding signal in the test with NKX2-4 [7] was 13.5 upbm affinity estimate (log intensity, higher = more binding, comparable within an allelic series); with NKX2-6 [8], 11.3 upbm affinity estimate (log intensity, higher = more binding, comparable within an allelic series); with NKX2-5 [9], 13.2 upbm affinity estimate (log intensity, higher = more binding, comparable within an allelic series).

Turning to CAAGTACC, the binding signal in the test with NKX2-5 [1] was 12.5 upbm affinity estimate (log intensity, higher = more binding, comparable within an allelic series); with NKX2-4 [2], 12.4 upbm affinity estimate (log intensity, higher = more binding, comparable within an allelic series); in the test with NKX2-4 [3] it was 12.8 upbm affinity estimate (log intensity, higher = more binding, comparable within an allelic series); with NKX2-4 [4], 12.4 upbm affinity estimate (log intensity, higher = more binding, comparable within an allelic series); with NKX2-6 [5] it was 11.6 upbm affinity estimate (log intensity, higher = more binding, comparable within an allelic series); with NKX2-4 [7], 12.9 upbm affinity estimate (log intensity, higher = more binding, comparable within an allelic series). The binding signal in the test with NKX3-2 [10] is 12.5 upbm affinity estimate (log intensity, higher = more binding, comparable within an allelic series); in the test with NKX2-5 [9] it was 12.3 upbm affinity estimate (log intensity, higher = more binding, comparable within an allelic series); in the test with NKX3-2 [11] it was 12.6 upbm affinity estimate (log intensity, higher = more binding, comparable within an allelic series).

Take GTACTTCA: the binding signal is 12.5 upbm affinity estimate (log intensity, higher = more binding, comparable within an allelic series) with NKX2-5 [1]; 12.7 upbm affinity estimate (log intensity, higher = more binding, comparable within an allelic series) with NKX2-4 [2]; 13.1 upbm affinity estimate (log intensity, higher = more binding, comparable within an allelic series) with NKX2-4 [3]; 12.6 upbm affinity estimate (log intensity, higher = more binding, comparable within an allelic series) with NKX2-4 [4]; 11.7 upbm affinity estimate (log intensity, higher = more binding, comparable within an allelic series) with NKX2-6 [5]; 13.4 upbm affinity estimate (log intensity, higher = more binding, comparable within an allelic series) with NKX2-6 [6]. Besides, the binding signal was 13.2 upbm affinity estimate (log intensity, higher = more binding, comparable within an allelic series) with NKX2-4 [7]; 10.8 upbm affinity estimate (log intensity, higher = more binding, comparable within an allelic series) with NKX2-6 [8]; 12.4 upbm affinity estimate (log intensity, higher = more binding, comparable within an allelic series) in the test with NKX2-5 [9].

For CCTCTTAA, the binding signal in the test with NKX2-5 [1] is 12.3 upbm affinity estimate (log intensity, higher = more binding, comparable within an allelic series); in the test with NKX2-4 [2] it was 12.4 upbm affinity estimate (log intensity, higher = more binding, comparable within an allelic series); with NKX2-4 [3], 12.7 upbm affinity estimate (log intensity, higher = more binding, comparable within an allelic series); with NKX2-4 [4], 12.3 upbm affinity estimate (log intensity, higher = more binding, comparable within an allelic series); in the test with NKX2-6 [6], 13.4 upbm affinity estimate (log intensity, higher = more binding, comparable within an allelic series); in the test with NKX2-4 [7], 12.9 upbm affinity estimate (log intensity, higher = more binding, comparable within an allelic series). Besides, the binding signal in the test with NKX2-6 [8] was 10.5 upbm affinity estimate (log intensity, higher = more binding, comparable within an allelic series); with NKX2-5 [9], 12.3 upbm affinity estimate (log intensity, higher = more binding, comparable within an allelic series).

For the sequence CCTCTTGA, the binding signal is 12.5 upbm affinity estimate (log intensity, higher = more binding, comparable within an allelic series) with NKX2-5 [1]; 12.7 upbm affinity estimate (log intensity, higher = more binding, comparable within an allelic series) with NKX2-4 [2]; 13 upbm affinity estimate (log intensity, higher = more binding, comparable within an allelic series) with NKX2-4 [3]; 12.5 upbm affinity estimate (log intensity, higher = more binding, comparable within an allelic series) with NKX2-4 [4]; 11.7 upbm affinity estimate (log intensity, higher = more binding, comparable within an allelic series) with NKX2-6 [5]; 13.4 upbm affinity estimate (log intensity, higher = more binding, comparable within an allelic series) with NKX2-6 [6]. Further, the binding signal with NKX2-4 [7] is 13.2 upbm affinity estimate (log intensity, higher = more binding, comparable within an allelic series); with NKX2-6 [8], 10.5 upbm affinity estimate (log intensity, higher = more binding, comparable within an allelic series); in the test with NKX2-5 [9], 12.5 upbm affinity estimate (log intensity, higher = more binding, comparable within an allelic series).

As for TAAGTACA, the binding signal with NKX2-5 [1] was 12.4 upbm affinity estimate (log intensity, higher = more binding, comparable within an allelic series); with NKX2-4 [3], 12.8 upbm affinity estimate (log intensity, higher = more binding, comparable within an allelic series); with NKX2-6 [5] it was 11.9 upbm affinity estimate (log intensity, higher = more binding, comparable within an allelic series); in the test with NKX2-6 [6] it was 13.3 upbm affinity estimate (log intensity, higher = more binding, comparable within an allelic series); with NKX2-6 [8], 10.5 upbm affinity estimate (log intensity, higher = more binding, comparable within an allelic series); with NKX3-2 [10], 12.6 upbm affinity estimate (log intensity, higher = more binding, comparable within an allelic series). Further, the binding signal in the test with NKX2-5 [9] was 12.4 upbm affinity estimate (log intensity, higher = more binding, comparable within an allelic series); with NKX3-2 [11] it was 12.6 upbm affinity estimate (log intensity, higher = more binding, comparable within an allelic series).
